Laboratory results reported in the antibiotic and cytotoxicity screens of Wong et al. (2023).
Screen size: about 39,000 compounds; about 3,300 (8.5%) were called active. This excerpt belongs to a sample that is enriched for actives.

These molecules were tested on HepG2 (assay: cytotoxicity call (relative viability < 0.9)). Conditions: 10 µM.

For `C[C@@H]1CN([C@@H](C)CO)C(=O)c2cccc(NC(=O)Nc3ccccc3)c2O[C@@H]1CN(C)Cc1ccc(Cl)c(Cl)c1`, which cytotoxicity call is on record?
The cytotoxicity call was “inactive”.

`C[C@H](CO)N1C[C@H](C)[C@H](CN(C)C(=O)C2CCOCC2)Oc2ncc(C#Cc3cccc(F)c3)cc2C1=O` was tested. Which cytotoxicity call did it give?
The cytotoxicity call was “inactive”.

How did the cytotoxicity call turn out when `O=C(C[C@H]1C=C[C@H](NC(=O)CN2CCOCC2)[C@@H](CO)O1)NCc1cccc(F)c1` was run?
The cytotoxicity call was “inactive”.

For `CC(C)(O/N=C(\C(=O)N[C@@H]1C(=O)N2C(C(=O)O)=C(C[N+]3(CCNC(=O)c4ccc(O)c(O)c4Cl)CCCC3)CS[C@H]12)c1csc(N)n1)C(=O)O`, which cytotoxicity call is on record?
The cytotoxicity call was “inactive”.

For `Cc1ccc2ncc(-c3ccc4cc(C)ccc4n3)cc2c1`, which cytotoxicity call is on record?
The cytotoxicity call was “inactive”.

`COc1ccc(NC(=O)Nc2ccc3c(c2)C(=O)N([C@H](C)CO)C[C@H](C)[C@H](CN(C)Cc2ccc(C(F)(F)F)cc2)OCCCC[C@@H](C)O3)cc1` was tested. Which cytotoxicity call did it give?
The cytotoxicity call was “inactive”.

For `C[C@@H]1CN([C@@H](C)CO)C(=O)c2cc(NS(=O)(=O)c3ccc(F)cc3)ccc2O[C@@H]1CN(C)C(=O)Nc1cccc2ccccc12`, which cytotoxicity call is on record?
Its cytotoxicity call is “inactive”.

With `COc1ccccc1S(=O)(=O)N(C)C[C@H]1Oc2cc(C#CCC(C)C)ccc2S(=O)(=O)N([C@H](C)CO)C[C@@H]1C` as the molecule, how does the cytotoxicity call read?
The cytotoxicity call was “inactive”.

How did the cytotoxicity call turn out when `O=C1c2ccccc2C(=O)c2c(NCCNCCO)ccc(NCCNCCO)c21` was run?
The cytotoxicity call was “active”.

`OC[C@H]1O[C@@H](O)[C@@H](O)[C@@H](O)[C@@H]1O` was tested. Which cytotoxicity call did it give?
Its cytotoxicity call is “inactive”.

`C[C@@H]1CN([C@@H](C)CO)C(=O)c2cc(NC(=O)C3CCCCC3)ccc2O[C@@H](C)CCCCO[C@H]1CN(C)C(=O)C1CCCCC1` was tested. Which cytotoxicity call did it give?
The cytotoxicity call was “inactive”.

For `COc1ccc([Si](C)(C)[C@H]2[C@H](CC(=O)N(CCO)Cc3ccccc3)O[C@@]3(C(=O)N(Cc4cccc(N5CCC5=O)c4)c4ccccc43)[C@@H]2C)cc1`, which cytotoxicity call is on record?
Its cytotoxicity call is “inactive”.

Which cytotoxicity call does the source give for `O=C(O)/C=C\C(=O)NCc1ccccc1` here?
Its cytotoxicity call is “inactive”.

How did the cytotoxicity call turn out when `C[C@@H]1CN([C@@H](C)CO)C(=O)Cc2cc(NC(=O)Nc3cccc4ccccc34)ccc2O[C@@H]1CN(C)Cc1ccncc1` was run?
Its cytotoxicity call is “active”.

How did the cytotoxicity call turn out when `C[C@H](CO)N1C[C@H](C)[C@H](CN(C)Cc2ccc(C(F)(F)F)cc2)Oc2ccc(NC(=O)CCCCCC(=O)Nc3ccccc3N)cc2C1=O` was run?
The cytotoxicity call was “inactive”.

With `C[C@H]1CN([C@@H](C)CO)S(=O)(=O)c2ccc(C#Cc3ccccc3)cc2O[C@@H]1CN(C)C(=O)c1ccccn1` as the molecule, how does the cytotoxicity call read?
Its cytotoxicity call is “inactive”.

For `C[C@@H]1CN([C@@H](C)CO)S(=O)(=O)c2ccc(C#CC3(O)CCCC3)cc2O[C@@H]1CN(C)C(=O)c1cccnc1`, which cytotoxicity call is on record?
The cytotoxicity call was “inactive”.

Which cytotoxicity call does the source give for `C[C@@H]1CN([C@H](C)CO)C(=O)Cc2cc(NS(=O)(=O)c3cn(C)cn3)ccc2O[C@@H]1CN(C)Cc1ccc2c(c1)OCO2` here?
The cytotoxicity call was “inactive”.

How did the cytotoxicity call turn out when `O=C(C[C@H]1C=C[C@H](NC(=O)c2ccc3c(c2)OCO3)[C@H](CO)O1)NCc1ccc(Oc2ccccc2)cc1` was run?
The cytotoxicity call was “inactive”.

For `Cc1ccc(S(=O)(=O)Nc2cccc3c2O[C@H](CN(C)C(=O)Nc2ccc(C(F)(F)F)cc2)[C@H](C)CN([C@H](C)CO)C3=O)cc1`, which cytotoxicity call is on record?
The cytotoxicity call was “inactive”.

For `COc1ccc2cc1Oc1ccc(cc1)C[C@H]1c3cc(c(OC)cc3CCN1C)Oc1c(OC)c(OC)cc3c1[C@H](C2)N(C)CC3`, which cytotoxicity call is on record?
The cytotoxicity call was “active”.

`C[C@@H]1CCCCO[C@@H](CN(C)S(=O)(=O)c2ccc(F)cc2)[C@@H](C)CN([C@@H](C)CO)C(=O)c2cc(NC(=O)c3ccccc3)ccc2O1` was tested. Which cytotoxicity call did it give?
The cytotoxicity call was “inactive”.

`O=C(O)c1ccc2[nH]cnc2n1` was tested. Which cytotoxicity call did it give?
The cytotoxicity call was “inactive”.

How did the cytotoxicity call turn out when `C[C@@H]1CN([C@H](C)CO)S(=O)(=O)c2ccc(C#CC3(O)CCCC3)cc2O[C@@H]1CN(C)C(=O)c1ccccc1` was run?
Its cytotoxicity call is “inactive”.

For `O=C(C[C@H]1CC[C@@H]2[C@H](COC[C@@H](O)CN2S(=O)(=O)c2ccccc2)O1)N[C@@H]1CCN(Cc2ccccc2)C1`, which cytotoxicity call is on record?
The cytotoxicity call was “inactive”.

Which cytotoxicity call does the source give for `CC(C)c1nc(N(C)S(C)(=O)=O)nc(-c2ccc(F)cc2)c1C=CC(O)CC(O)CC(=O)[O-].[Ca+2]` (stereo unspecified) here?
Its cytotoxicity call is “inactive”.

How did the cytotoxicity call turn out when `Cc1ccc(NC(=O)N(C)C[C@@H]2OCCCC[C@H](C)Oc3ccc(NC(=O)C4CCCCC4)cc3C(=O)N([C@H](C)CO)C[C@@H]2C)cc1` was run?
Its cytotoxicity call is “inactive”.

Which cytotoxicity call does the source give for `Nc1ccc(/C=C/C(=O)NCc2cc3cc(-c4ccc(C(=O)N5CCC(F)(F)CC5)cc4)cc(-c4ccc(F)cc4)c3o2)cn1` here?
The cytotoxicity call was “active”.

With `C[C@H](CO)N1C[C@H](C)[C@H](CN(C)C(=O)Nc2ccc(F)cc2)OCCCC[C@H](C)Oc2ccc(NC(=O)C3CCC3)cc2C1=O` as the molecule, how does the cytotoxicity call read?
Its cytotoxicity call is “inactive”.

For `Nc1ncnc2c1c(I)cn2[C@@H]1O[C@H](CO)[C@@H](O)[C@H]1O`, which cytotoxicity call is on record?
The cytotoxicity call was “active”.

Which cytotoxicity call does the source give for `C[C@@H]1CN([C@H](C)CO)C(=O)c2c(c3ccccc3n2C)-c2ccccc2CO[C@@H]1CN(C)Cc1cccc2c1OCCCO2` here?
The cytotoxicity call was “inactive”.

How did the cytotoxicity call turn out when `C[C@H](CO)N1C[C@H](C)[C@@H](CN(C)Cc2ccc(Oc3ccccc3)cc2)Oc2ccc(NC(=O)Nc3ccc(C(F)(F)F)cc3)cc2CC1=O` was run?
Its cytotoxicity call is “active”.

`COc1ccc([Si](C)(C)[C@H]2[C@H](CCn3cc([C@H](O)c4ccccc4)nn3)O[C@@]3(C(=O)N(Cc4cccc(N5C(=O)c6cccc7cccc5c67)c4)c4ccccc43)[C@@H]2C)cc1` was tested. Which cytotoxicity call did it give?
Its cytotoxicity call is “inactive”.

How did the cytotoxicity call turn out when `C[C@@H]1CN([C@@H](C)CO)C(=O)c2cc(NC(=O)Nc3ccc(C(F)(F)F)cc3)ccc2O[C@@H]1CN(C)Cc1ccccc1` was run?
The cytotoxicity call was “active”.

Which cytotoxicity call does the source give for `C[C@@H]1CCCCO[C@@H](CN(C)S(=O)(=O)c2ccc(Cl)cc2)[C@@H](C)CN([C@H](C)CO)C(=O)c2cc(NC(=O)c3ccccc3)ccc2O1` here?
Its cytotoxicity call is “inactive”.

How did the cytotoxicity call turn out when `CCOc1ccccc1OCCNC(C)Cc1ccc(OC)c(S(N)(=O)=O)c1.Cl` (stereo unspecified) was run?
The cytotoxicity call was “inactive”.

With `CCCCNc1ccc(C(=O)OCCN(C)C)cc1.Cl` as the molecule, how does the cytotoxicity call read?
The cytotoxicity call was “active”.

`C[C@H]1CN([C@@H](C)CO)C(=O)c2cccc(NC(=O)C3CCCCC3)c2O[C@H]1CN(C)Cc1ccc(Cl)c(Cl)c1` was tested. Which cytotoxicity call did it give?
The cytotoxicity call was “inactive”.

How did the cytotoxicity call turn out when `Cc1ccc(S(=O)(=O)NC2=NCN(CCN3CCOCC3)CN2)cc1` was run?
Its cytotoxicity call is “inactive”.

How did the cytotoxicity call turn out when `COc1ccc(CN(C)C[C@H]2OCCCC[C@@H](C)Oc3ccc(NC(=O)Nc4ccccc4)cc3C(=O)N([C@@H](C)CO)C[C@H]2C)cc1` was run?
The cytotoxicity call was “active”.
